Screening data: PubChem BioAssay, University of Kansas High Throughput Screening Laboratory
mHTT-CaM PPI inh = disrupts binding of mutant huntingtin to calmodulin; P42858; AlphaScreen His-mHTT/GST-CaM binding, luminescence; inhibition, % at 15 µM; 190,000 compounds, 3.6% hits; AID 1671202
Pf apPOL inh = Pf-apPOL DNA polymerase inhibition; inhibition, % at 10 µM; 210,000 compounds, 0.25% hits; Recombinant Pf-apPOL, molecular beacon fluorescence, 1.5 h
A number is an active result. Hits are enriched below; roughly 3.5% of the tested compounds scored in any of these assays. Cut-off read from the data, not from the text of the source: active = inhibition above about 50%; inactive = the rest.

How did Cc1ccc(N=C2NC(=O)C(CC(=O)Nc3ccc(Br)cc3)S2)cc1 (configuration not stated) do in these assays?
mHTT-CaM PPI inh: inactive; Pf apPOL inh: inactive

What do the screens show for `Cc1oc2ccc(OCc3cccc(F)c3)cc2c1C(=O)O`?
mHTT-CaM PPI inh: inactive; Pf apPOL inh: 56

Results for CN(C)c1ccc(/C=C2\C(=O)NN(c3ccc(Cl)cc3)C2=O)cc1[N+](=O)[O-] ?
mHTT-CaM PPI inh: inactive; Pf apPOL inh: inactive

How did COc1cccc(C2Sc3ccccc3NC3=C2C(=O)c2ccccc23)c1 (configuration not stated) do in these assays?
mHTT-CaM PPI inh: 76; Pf apPOL inh: inactive

Results for CCCCNc1nc(SCC(=O)c2ccc(O)c(O)c2)nc2ccccc12 ?
mHTT-CaM PPI inh: 64; Pf apPOL inh: inactive

How did CN(C)c1ccc(C(CNC(=O)c2ccccc2[N+](=O)[O-])N2CCc3ccccc3C2)cc1 (configuration not stated) do in these assays?
mHTT-CaM PPI inh: 65.8; Pf apPOL inh: inactive

How did CNS(=O)(=O)c1cccnc1Nc1ccc(F)c(Cl)c1 do in these assays?
mHTT-CaM PPI inh: inactive; Pf apPOL inh: inactive

What do the screens show for `O=C(O)C1Nc2c(Cl)cc(Cl)cc2C2C=CCC12` (configuration not stated)?
mHTT-CaM PPI inh: 95

How did O=C(c1cccc(C(F)(F)F)c1)N1CCC(c2nc(-c3ccc(Cl)cc3)no2)CC1 do in these assays?
Pf apPOL inh: inactive

Results for O=C(c1cc(-c2ccco2)n(C2CCS(=O)(=O)C2)n1)N1CCN(c2ccccn2)CC1 (configuration not stated) ?
mHTT-CaM PPI inh: inactive; Pf apPOL inh: inactive

Results for CCS(=O)(=O)N1CCN(c2nc(C)nc(C)c2Cc2ccccc2F)CC1 ?
mHTT-CaM PPI inh: inactive; Pf apPOL inh: inactive

What do the screens show for `CCOc1ccc(N(CC(=O)NC2CCCC2)S(=O)(=O)c2ccc(OC)c(OC)c2)cc1`?
mHTT-CaM PPI inh: inactive; Pf apPOL inh: inactive

How did O=C(CN1C(=O)C(c2ccccc2)=NC12CCCCC2)Nc1ccccc1 do in these assays?
mHTT-CaM PPI inh: inactive; Pf apPOL inh: inactive

Results for CC1(c2ccc(Br)cc2)NC(=O)CS1 (configuration not stated) ?
mHTT-CaM PPI inh: 85.0; Pf apPOL inh: inactive

How did O=C(Nc1cccc(Cl)c1)c1cccc([N+](=O)[O-])c1 do in these assays?
mHTT-CaM PPI inh: 92; Pf apPOL inh: inactive

Results for O=C(Nc1ccc(F)cc1F)c1cccc(Cl)c1 ?
mHTT-CaM PPI inh: inactive; Pf apPOL inh: inactive

How did CC1CCCC(NC(=O)C2c3ccccc3C(=O)N2Cc2ccccc2)C1C (configuration not stated) do in these assays?
mHTT-CaM PPI inh: inactive; Pf apPOL inh: inactive

How did COc1cc(OC)cc(C(=O)Nc2c3c(nn2-c2cccc(C)c2)CSC3)c1 do in these assays?
mHTT-CaM PPI inh: inactive; Pf apPOL inh: inactive

Results for Clc1ccccc1-c1nc(-c2ccc(-n3ccnc3)nc2)no1 ?
mHTT-CaM PPI inh: inactive; Pf apPOL inh: inactive

What do the screens show for `CCCCNC(=O)c1cn(CCOC)c(=O)c2c1c1ccccc1n2C`?
mHTT-CaM PPI inh: inactive; Pf apPOL inh: inactive

Results for COc1ccc(C2C3=C(CCCC3=O)Nc3nc(-c4cccc(Cl)c4)nn32)cc1OC (configuration not stated) ?
mHTT-CaM PPI inh: inactive; Pf apPOL inh: inactive

How did COc1cccc(Nc2ccc(-c3ccccc3)nn2)c1 do in these assays?
Pf apPOL inh: inactive

How did CCCCC(O)(CCCC)C(=O)Nc1ccccn1 do in these assays?
mHTT-CaM PPI inh: inactive; Pf apPOL inh: inactive

Results for CCC(C)NC(=O)CC1CCN(C(=O)c2sc(-c3ccc(F)cc3)nc2C)CC1 (configuration not stated) ?
mHTT-CaM PPI inh: inactive; Pf apPOL inh: inactive

Results for Oc1ccc(Cl)cc1C1=NNC(c2cccs2)C1 (configuration not stated) ?
mHTT-CaM PPI inh: 52; Pf apPOL inh: inactive

What do the screens show for `Cc1cc(I)c2c(c1)C1C=CCC1C(C(=O)O)N2` (configuration not stated)?
mHTT-CaM PPI inh: 80.9; Pf apPOL inh: inactive

Results for CN(C)c1ccc(C(O)(c2ccc(N(C)C)cc2)c2ccc(N(C)C)cc2)cc1 ?
mHTT-CaM PPI inh: 100.3; Pf apPOL inh: inactive

How did COc1cc(C(=O)N2CC(C)CC(C)C2)c([N+](=O)[O-])cc1OC (configuration not stated) do in these assays?
mHTT-CaM PPI inh: inactive; Pf apPOL inh: inactive

How did Cc1ccc(NC(=O)N2CCCC2c2cc(C)no2)c(Cl)c1 (configuration not stated) do in these assays?
mHTT-CaM PPI inh: inactive; Pf apPOL inh: inactive

Results for Cc1cccc2oc(-c3cc(N=Cc4ccc([N+](=O)[O-])cc4)ccc3O)nc12 ?
mHTT-CaM PPI inh: inactive; Pf apPOL inh: 59.0

How did CC(C)N1C(=O)c2cccnc2Sc2cc(NC(=O)c3ccccc3)ccc21 do in these assays?
mHTT-CaM PPI inh: inactive; Pf apPOL inh: inactive

Results for CCOc1ccc(-c2[nH]ncc2Oc2ccccc2)c(O)c1 ?
mHTT-CaM PPI inh: inactive; Pf apPOL inh: inactive
